Values joined by “and” are separate entries in the source; they are usually repeats but may differ in a detail not shown here. Identical values can stand only once. Records with an inconclusive call do not appear. Active and inactive are the calls of the source. Calls come from the whole dose curve; as a rule, active = well fitted inhibition curve with a large enough effect in the repeat runs; inconclusive = weak or mixed curves; inactive = no such curve, though single readings can be large or run the other way.
Potency is the fitted concentration of half-maximal effect.

Cytochrome P450 2C19 (Homo sapiens), sequence (P33261 whole entry, looked up): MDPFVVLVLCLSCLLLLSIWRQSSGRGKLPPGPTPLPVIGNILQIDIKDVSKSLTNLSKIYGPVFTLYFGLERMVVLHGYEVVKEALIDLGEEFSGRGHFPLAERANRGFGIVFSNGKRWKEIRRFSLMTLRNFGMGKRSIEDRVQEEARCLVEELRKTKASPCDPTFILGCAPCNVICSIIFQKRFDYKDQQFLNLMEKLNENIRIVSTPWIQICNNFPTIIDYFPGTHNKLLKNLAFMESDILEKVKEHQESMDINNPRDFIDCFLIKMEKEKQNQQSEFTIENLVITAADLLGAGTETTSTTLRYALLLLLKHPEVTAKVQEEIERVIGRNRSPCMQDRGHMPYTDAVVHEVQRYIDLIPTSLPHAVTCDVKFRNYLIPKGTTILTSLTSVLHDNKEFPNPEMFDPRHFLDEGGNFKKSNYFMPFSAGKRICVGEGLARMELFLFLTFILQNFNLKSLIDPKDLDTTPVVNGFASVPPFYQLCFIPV

The test deals with Cytochrome P450 2C19 (Homo sapiens) (UniProt P33261). Kind of test: Cytochrome P450 Family 2 Subfamily C Member 19 (CYP2C19) small molecule antagonists: luciferase reporter qHTS assay (AID 1671197). Note: nearly all actives have a fitted effect of over 65% in size. To be noted: P450-Glo CYP2C19 enzyme, luciferin luminescence, 1 h; series mostly up to 115 µM. The text has this:
National Center for Advancing Translational Sciences [NCATS]
U.S. Environmental Protection Agency [EPA]
National Institutes of Environmental Health Sciences [NIEHS]
National Toxicology Program [NTP]
U.S. Food and Drug Administration [FDA]
Cytochrome P450 (CYP) enzymes are membrane-bound hemeproteins that play a key role in metabolism of drugs and xenobiotics. Evaluation of the effect of chemicals on CYP isozymes is useful to minimize the adverse drug reactions and toxicities in drug development process. Tox21 chemicals were tested for their effect on CYP enzyme activities by using P450-Glo (TM) screening systems (Promega Corporation, Madison, WI). These systems provide a luminescent method containing proluciferin substrates and are converted to luciferin products by CYP isozymes. The luciferin products formed are detected with a luciferin detection reagent, and the amount of light produced is proportional to CYP activity. P450-Glo (TM) CYP2C19 screening system (Catalog. No. V9880) was used to detect the compounds that interfere in CYP2C19 activity. The positive control compound used for CYP2C19 assay is ketoconazole (Sigma-Aldrich, St. Louis, MO).
Tox21 Assay Protocol Summary:
Two ul of enzyme-substrate mix was dispensed into medium binding white/solid 1536-well plates (Greiner Bio-One North America Inc., Monroe, NC) using a BioRaptr Flying Reagent Dispenser (FRD, Beckman Coulter, Brea, CA). Compounds dissolved in DMSO and positive control (ketoconazole) were transferred to the assay plates at 23 nl using a Pintool station (Wako, San Diego, CA). The assay plates were incubated at room temperature for 10 min. Then 2 ul of NADPH regeneration solution was added to each well of the assay plates using an FRD and incubated at 37C for 1 h. The reaction was stopped by adding 4 ul of detection reagent using an FRD and after 20 min incubation at room temperature the luminescence signal was measured using a ViewLux plate reader (Perkin Elmer, Shelton, CT). Data were expressed as relative luminescence units.
On the technique in general: A reporter such as luciferase makes a cellular process visible.
On to `S=C=Nc1cccc2ccccc12`, for which the Potency is 2.8 µM (active).
The result for `BrC(Br)C(Br)(Br)Br` reads 40.2 µM (active); that for `Clc1ccc(C(c2ccccc2Cl)C(Cl)(Cl)Cl)cc1` (stereo not given), 637 nM (active) and 234 nM (active).
The result for `C[C@]12CC[C@H](O)C[C@H]1CC[C@@H]1[C@@H]2C[C@@H](O)[C@]2(C)[C@@H](C3=CC(=O)OC3)CC[C@]12O` reads “inactive”; that for `CC(=O)c1cc(C(C)(C)C)cc2c1CCC2(C)C`, “inactive”.
The result for `N#Cc1c(-c2ccc(Cl)cc2)[nH]c(C(F)(F)F)c1Br` reads 39.9 µM (active).
`C[C@]12CC[C@H]3[C@@H](CCC4=CC(=O)CC[C@@]43C)[C@@H]1CC[C@@H]2O`: the Potency entry is “inactive”.
The result for `CNC(C)Cc1ccc2c(c1)OCO2` (stereo not given) reads “inactive”; that for `CC(=O)c1ccc(-c2ccccc2)cc1`, 31.7 µM (active); that for `Cc1c(Cl)c(=O)oc2cc(OP(=O)(OCCCl)OCCCl)ccc12`, 2.19 µM (active).
For `Nc1ccccc1C(=O)Oc1ccc2ccccc2c1` the value was 35.6 µM (active); for `O=C/C(Cl)=C(/Cl)C(=O)O`, “inactive”.
The result for `CCOCn1c(-c2ccc(Cl)cc2)c(C#N)c(Br)c1C(F)(F)F` reads 4.48 µM (active); that for `C[As+](C)(C)CC(=O)[O-]`, “inactive”; that for `CC(C)(C)C(O)/C(=C\c1ccc(Cl)cc1Cl)n1cncn1` (stereo not given), 0.0342 µM (active).
Regarding `N#CSCSC#N`, the Potency is 72.6 µM (active).
For `c1ccc2c(c1)OCC(C1=NCCN1)O2` (stereo not given), the Potency entry was “inactive”.
The result for `CCCCCCCCCCCCBr` reads “inactive”; that for `Clc1ccc(COC(Cn2ccnc2)c2ccc(Cl)cc2Cl)cc1` (stereo not given), 166 nM (active) and 89 nM (active) and 246 nM (active).
Regarding `Oc1c(Cl)c(Cl)cc(Cl)c1Cl`, the Potency result is “inactive”.
The result for `Cc1cc(SCc2sc(-c3ccc(C(F)(F)F)c(F)c3)nc2C)ccc1OCC(=O)O` reads “inactive”; that for `CCOP(=S)(OCC)OC(Cl)C(Cl)(Cl)Cl` (stereo not given), 39.9 µM (active).
`CN(C)CCc1c[nH]c2cccc(O)c12`: the Potency is 19.8 µM (active).
On to `OC(Cc1ccccc1Cl)(Cn1cncn1)C1(Cl)CC1` (stereo not given), for which the Potency is 1.26 µM (active).
The result for `[Hg+2].[I-].[I-]` reads 1.42 µM (active).
For `c1ccc2cc3c(cc2c1)-c1cccc2cccc-3c12` the value was “inactive”.
Regarding `COP(=O)(CCC(=O)NCO)OC`, the Potency result was “inactive”.
The result for `CN(C)C1CSSSC1` reads 35.6 µM (active).
The result for `CCN(CC)c1c([N+](=O)[O-])cc(C(F)(F)F)c(N)c1[N+](=O)[O-]` reads 20 µM (active); that for `O=[N+]([O-])c1c2ccccc2cc2ccccc12`, 11.1 µM (active); that for `CN(C)c1ccc(N=Nc2ccccc2)cc1`, 20 µM (active).
The result for `Cc1ccc(CCl)cc1` reads “inactive”; that for `O=C(O)c1cc[c]([Hg][Cl])cc1`, 7.1 µM (active).
Regarding `ClC1=C(Cl)[C@]2(Cl)[C@@H]3[C@@H]4C[C@@H]([C@H]5O[C@@H]45)[C@@H]3[C@@]1(Cl)C2(Cl)Cl`, the Potency is 3.17 µM (active).
For `COc1ccc(N)cc1N` the value was 732 nM (active) and 3.83 µM (active); for `COc1ccc(OC)c(CC(C)N)c1` (stereo not given), “inactive”.
On to `CC(C)(C)c1cc([N+](=O)[O-])cc(C(C)(C)C)c1O`, for which the Potency was 31.7 µM (active).
The result for `CCS(=O)(=O)c1cccnc1S(=O)(=O)NC(=O)Nc1nc(OC)cc(OC)n1` reads 63.3 µM (active); that for `C[C@@H]1O[C@@H](O[C@@H]2C=C3CC[C@@H]4[C@H](CC[C@]5(C)[C@@H](c6ccc(=O)oc6)CC[C@]45O)[C@@]3(C)CC2)[C@H](O)[C@H](O)[C@H]1O`, “inactive”; that for `O=S(=O)(c1ccc(Cl)cc1)c1ccc(Cl)cc1`, 0.161 µM (active).
